Test results published in PubChem BioAssay (NCI).
Compounds without any hit were thinned out: in the full panel of roughly 79,000, 15% have a hit. Active and inactive are the calls of the source. Rule as the data show it: active = growth inhibition above about 70%; inactive = the rest.

What was measured:
[1] = NCI Yeast Anticancer Drug Screen. Data for the wt1 strain (AID 149);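 also: 0% = growth of vehicle-treated wt1 cultures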; settings: S. cerevisiae wt1 strain (SPY 50644) growth inhibition, stronger effect = higher value
Procedure, shortened: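 Growth inhibition read against vehicle controls after compound exposure of the wt1 yeast strain.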

[2] = NCI Yeast Anticancer Drug Screen. Data for the rad50EPP+ strain (AID 151);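 also: 0% = growth of vehicle-treated control cultures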; settings: S. cerevisiae rad50 mutant strain, stronger effect = higher value
Procedure, shortened: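 In this screen, rad50EPP+ yeast were exposed to compounds. Growth inhibition was scored against vehicle-treated controls.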

[3] = NCI Yeast Anticancer Drug Screen. Data for the mgt1 strain (AID 153); settings: S. cerevisiae mgt1 mutant growth inhibition, stronger effect = higher value
Procedure, shortened: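 mgt1 strain exposed; growth vs vehicle control recorded as inhibition.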

[4] = NCI Yeast Anticancer Drug Screen. Data for the rad50 strain (AID 155);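 also: 0% = growth of vehicle-only cultures of the same strain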; settings: S. cerevisiae rad50 strain growth inhibition, stronger effect = higher value
Procedure, shortened: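 Readout: growth inhibition relative to vehicle-treated cultures. Compound exposure was carried out in a genetically defined yeast strain deficient in DNA damage repair.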

[5] = NCI Yeast Anticancer Drug Screen. Data for the mec2-1 strain (AID 157); settings: S. cerevisiae mec2-1 strain, stronger effect = higher value
Procedure, shortened: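 Vehicle-treated cultures served as reference for growth inhibition of compound-exposed mec2-1 yeast.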

[6] = NCI Yeast Anticancer Drug Screen. Data for the rad14 strain (AID 159);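 also: 0% = growth of vehicle-treated control cultures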; settings: S. cerevisiae rad14 strain growth inhibition, stronger effect = higher value
Procedure, shortened: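 Growth inhibition vs vehicle controls; genetically altered yeast strain (DNA damage repair defect) treated with test compounds.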

[7] = NCI Yeast Anticancer Drug Screen. Data for the sgs1 mgt1 strain (AID 161);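 also: 0% = growth of cultures given vehicle only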; settings: S. cerevisiae sgs1 mgt1 strain, stronger effect = higher value
Procedure, shortened: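 Inhibition of yeast growth, normalised to vehicle-treated controls, is reported for a strain bearing genetic alterations in DNA damage repair.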

[8] = NCI Yeast Anticancer Drug Screen. Data for the CLN2oe strain (AID 163);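 also: 0% = growth of vehicle-only control cultures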; settings: S. cerevisiae CLN2oe strain, stronger effect = higher value
Procedure, shortened: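 Inhibition relative to vehicle-treated yeast is reported. Cells: strain with genetic alteration in cell-cycle control, grown with compound.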

[9] = NCI Yeast Anticancer Drug Screen. Data for the cln2 rad14 strain (AID 165);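 also: 0% = growth equal to vehicle treated cultures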; settings: S. cerevisiae cln2 rad14 strain, stronger effect = higher value
Procedure, shortened: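 Each compound was tested on cln2 rad14 yeast. Inhibition of growth was calculated against vehicle-exposed controls.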

[10] = NCI Yeast Anticancer Drug Screen. Data for the bub3 strain (AID 167); settings: S. cerevisiae bub3 mutant strain, stronger effect = higher value
Procedure, shortened: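 Readout: yeast growth inhibition, expressed relative to vehicle-only wells. The test organism is a mutant strain from a panel with lesions in DNA repair or checkpoint genes.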

[11] = NCI Yeast Anticancer Drug Screen. Data for the wt2 strain (AID 169);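 also: 0% = growth of vehicle-treated yeast cultures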; settings: S. cerevisiae wt2 strain growth inhibition, stronger effect = higher value
Procedure, shortened: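 Inhibition of yeast growth was determined after compound treatment, normalised to controls receiving only vehicle.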

[12] = NCI Yeast Anticancer Drug Screen. Data for the mlh1 strain (AID 171);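 also: 0% = growth of vehicle-treated control cultures of the same strain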; settings: S. cerevisiae mlh1 strain growth inhibition, stronger effect = higher value
Procedure, shortened: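 Vehicle-normalised growth inhibition of a repair- or checkpoint-altered yeast strain following compound treatment.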

[13] = NCI Yeast Anticancer Drug Screen. Data for the sgs1 strain (AID 173);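 also: 0% = growth of vehicle-only control cultures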; settings: S. cerevisiae sgs1 mutant, stronger effect = higher value
Procedure, shortened: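 Screen format: yeast with repair or checkpoint alterations, compound exposure, growth read relative to vehicle.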

[14] = NCI Yeast Anticancer Drug Screen. Data for the mlh1 rad18 strain (AID 175); settings: S. cerevisiae mlh1 rad18 strain growth inhibition, stronger effect = higher value
Procedure, shortened: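 Vehicle-treated cultures served as the reference for growth inhibition in a yeast strain carrying DNA damage repair alterations exposed to each compound.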

[15] = NCI Yeast Anticancer Drug Screen. Data for the rad18 strain (AID 177); settings: S. cerevisiae rad18 mutant growth inhibition, stronger effect = higher value
Procedure, shortened: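 Test articles were incubated with altered yeast defective in DNA damage repair. Results are given as inhibition of growth versus vehicle.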

[16] = NCI Yeast Anticancer Drug Screen. Data for the rad52 strain (AID 147);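 also: 0% = growth of vehicle-treated control cultures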; settings: S. cerevisiae rad52 mutant growth inhibition, stronger effect = higher value
Procedure, shortened: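 Vehicle-treated cultures served as the reference for growth inhibition of compound-exposed yeast bearing a DNA repair mutation.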

[17] = at 5.0 µM (retest, dose inferred, filed as 0.5)
[18] = at 50.0 µM (retest, dose inferred, filed as 5.0)

Measured: growth inhibition

Cn1c(=O)c2ccccc2c2ccccc21
inactive: [1]; at 1.2 µM -5% | [1]; at 3.7 µM -8% | [1]; at 11.0 µM -10% | [1]; at 33.0 µM 11% | [1]; at 100.0 µM 21% | [2]; at 1.2 µM 0% | [2]; at 3.7 µM 19% | [2]; at 11.0 µM 52% | [3]; at 1.2 µM -1% | [3]; at 3.7 µM -3% | [3]; at 11.0 µM -1% | [3]; at 33.0 µM 35% | [3]; at 100.0 µM 51% | [4]; at 1.2 µM -3% | [4]; at 3.7 µM 4% | [4]; [17] -132% | [4]; at 11.0 µM 41% | [5]; at 1.2 µM 0% | [5]; at 3.7 µM 0% | [5]; [17] -45% | [5]; at 11.0 µM 11% | [5]; at 33.0 µM 26% | [5]; [18] 5% | [5]; at 100.0 µM 52% | [6]; at 1.2 µM 0% | [6]; at 3.7 µM 2% | [6]; at 11.0 µM 15% | [6]; at 33.0 µM 39% | [6]; at 100.0 µM 63% | [7]; [17] -64% | [7]; [18] 35% | [8]; at 1.2 µM 1% | [8]; at 3.7 µM 0% | [8]; at 11.0 µM 7% | [8]; at 33.0 µM 22% | [8]; at 100.0 µM 51% | [9]; [17] -54% | [9]; [18] -6% | [10]; at 1.2 µM -5% | [10]; at 3.7 µM -2% | [10]; [17] -69% | [10]; at 11.0 µM 5% | [10]; at 33.0 µM 29% | [10]; [18] 5% | [10]; at 100.0 µM 51% | [11]; at 1.2 µM -1% | [11]; at 3.7 µM -1% | [11]; at 11.0 µM -2% | [11]; at 33.0 µM 21% | [11]; at 100.0 µM 50% | [12]; at 1.2 µM 8% | [12]; at 3.7 µM -5% | [12]; at 11.0 µM 4% | [12]; at 33.0 µM 46% | [12]; at 100.0 µM 59% | [13]; at 1.2 µM -2% | [13]; at 3.7 µM -1% | [13]; at 11.0 µM -2% | [13]; at 33.0 µM 43% | [13]; at 100.0 µM 66% | [14]; [17] -114% | [14]; [18] 36% | [15]; at 1.2 µM 2% | [15]; at 3.7 µM 5% | [15]; at 11.0 µM 31%
active: [2]; at 33.0 µM 87% | [2]; at 100.0 µM 91% | [4]; at 33.0 µM 91% | [4]; [18] 84% | [4]; at 50.0 µM 97% | [4]; at 100.0 µM 94% | [5]; at 50.0 µM 75.1% | [7]; at 50.0 µM 84.9% | [9]; at 50.0 µM 70.5% | [10]; at 50.0 µM 85.8% | [14]; at 50.0 µM 96.3% | [15]; at 33.0 µM 83% | [15]; at 100.0 µM 91%

COc1cc2c3c(cccc3c1)C(=O)N(CCN(C)C)C2=O
inactive: [1]; at 1.2 µM -6% | [1]; at 3.7 µM -11% | [1]; at 11.0 µM -10% | [1]; at 33.0 µM -1% | [1]; at 100.0 µM 2% | [2]; at 1.2 µM -23% | [2]; at 3.7 µM 1% | [2]; at 11.0 µM 8% | [2]; at 33.0 µM 34% | [3]; at 1.2 µM -24% | [3]; at 3.7 µM -22% | [3]; at 11.0 µM -32% | [3]; at 33.0 µM -23% | [3]; at 100.0 µM -7% | [4]; at 1.2 µM 10% | [4]; at 3.7 µM 0% | [4]; [17] 23% | [4]; at 11.0 µM 29% | [4]; at 33.0 µM 61% | [5]; at 1.2 µM -17% | [5]; at 3.7 µM -11% | [5]; [17] 8% | [5]; at 11.0 µM -23% | [5]; at 33.0 µM -19% | [5]; [18] 11% | [5]; at 50.0 µM -5.45% | [5]; at 100.0 µM 9% | [6]; at 1.2 µM -33% | [6]; at 3.7 µM -18% | [6]; at 11.0 µM -24% | [6]; at 33.0 µM -3% | [6]; at 100.0 µM -14% | [7]; [17] 13% | [7]; [18] 23% | [7]; at 50.0 µM -13.1% | [8]; at 1.2 µM -5% | [8]; at 3.7 µM 13% | [8]; at 11.0 µM 25% | [8]; at 33.0 µM 34% | [8]; at 100.0 µM 21% | [9]; [17] 0% | [9]; [18] 3% | [9]; at 50.0 µM -5.5% | [10]; at 1.2 µM -13% | [10]; at 3.7 µM -12% | [10]; [17] 21% | [10]; at 11.0 µM -9% | [10]; at 33.0 µM -10% | [10]; [18] 21% | [10]; at 50.0 µM -34% | [10]; at 100.0 µM -4% | [12]; at 1.2 µM -39% | [12]; at 3.7 µM 3% | [12]; at 11.0 µM -19% | [12]; at 33.0 µM -9% | [12]; at 100.0 µM 0% | [13]; at 1.2 µM -21% | [13]; at 3.7 µM -14% | [13]; at 11.0 µM -22% | [13]; at 33.0 µM -15% | [13]; at 100.0 µM -11% | [14]; [17] 42% | [14]; [18] 55% | [14]; at 50.0 µM -50.4% | [15]; at 1.2 µM -34% | [15]; at 3.7 µM -18% | [15]; at 11.0 µM -23% | [15]; at 33.0 µM -15% | [15]; at 100.0 µM -27%
active: [2]; at 100.0 µM 78% | [4]; [18] 77% | [4]; at 50.0 µM 71.6% | [4]; at 100.0 µM 88%

CC(CC(C)(C)[N+](C)(C)C)[N+](C)(C)C (stereo unspecified)
inactive: [16]; at 1.2 µM 13% | [16]; at 3.7 µM 1% | [16]; at 11.0 µM 13% | [16]; at 33.0 µM 15% | [16]; at 100.0 µM 14% | [2]; at 1.2 µM -1% | [2]; at 3.7 µM 1% | [2]; at 11.0 µM 1% | [2]; at 33.0 µM 4% | [2]; at 100.0 µM -1% | [3]; at 1.2 µM -1% | [3]; at 3.7 µM 1% | [3]; at 11.0 µM 2% | [3]; at 33.0 µM 1% | [3]; at 100.0 µM 0% | [4]; at 1.2 µM 1% | [4]; at 3.7 µM 1% | [4]; [17] 25% | [4]; at 11.0 µM 2% | [4]; at 33.0 µM 2% | [4]; at 100.0 µM 0% | [5]; at 1.2 µM 5% | [5]; at 3.7 µM -11% | [5]; [17] 19% | [5]; at 11.0 µM -4% | [5]; at 33.0 µM 2% | [5]; at 100.0 µM -4% | [6]; at 1.2 µM 2% | [6]; at 3.7 µM 3% | [6]; at 11.0 µM 3% | [6]; at 33.0 µM 3% | [6]; at 100.0 µM 1% | [7]; [17] 1% | [9]; [17] 35% | [10]; at 1.2 µM -2% | [10]; at 3.7 µM -8% | [10]; [17] 67% | [10]; at 11.0 µM 0% | [10]; at 33.0 µM -1% | [10]; at 100.0 µM -1% | [11]; at 1.2 µM -1% | [11]; at 3.7 µM -1% | [11]; at 11.0 µM 0% | [11]; at 33.0 µM -1% | [11]; at 100.0 µM -1% | [12]; at 1.2 µM -1% | [12]; at 3.7 µM -1% | [12]; at 11.0 µM -2% | [12]; at 33.0 µM -3% | [12]; at 100.0 µM 0%
active: [4]; [18] 95% | [4]; at 50.0 µM 92.8% | [5]; [18] 97% | [5]; at 50.0 µM 96% | [7]; [18] 91% | [7]; at 50.0 µM 95.8% | [9]; [18] 95% | [9]; at 50.0 µM 90.8% | [10]; [18] 99% | [10]; at 50.0 µM 95.7%
